Measured values as given in the supplement of paper PMC9492666.

The compounds below were run on MDA-MB-231 (assay: relative cell viability, compound alone, vs DMSO (fraction of DMSO control); higher = less growth inhibition). Details: 72 h.
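Note: viability read out with the CCK-8 kit in 96-well plates, screening a set of 303 compounds acting on lipid metabolism targets.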

SMILES | relative cell viability
Cc1nc2c([nH]1)c(=O)n(C)c(=O)n2Cc1ccco1 [Furafylline] | 0.924
N#Cc1ccc(Oc2cccc(NC(=O)Nc3ccc(Cl)c(C(F)(F)F)c3)c2)cc1 | 0.276
CCc1ccc(CCOc2ccc(CC3SC(=O)NC3=O)cc2)nc1 (stereo unspecified) [Pioglitazone] | 0.843
CC[C@H](C)C(=O)O[C@H]1C[C@@H](C)C=C2C=C[C@H](C)[C@H](CC[C@@H]3C[C@@H](O)CC(=O)O3)[C@H]21 [Lovastatin] | 0.657
O=C(NN1CCCCC1)c1nn(-c2ccc(Cl)cc2Cl)c(-c2ccc(C#Cc3ccc(C(F)(F)F)cc3)s2)c1CNS(=O)(=O)N1CCCC1 | 0.893
C[C@@H]1O[C@@H](O[C@H]2[C@H](Oc3cc(O)c4c(c3)O[C@H](c3ccc(O)cc3)CC4=O)O[C@H](CO)[C@@H](O)[C@@H]2O)[C@H](O)[C@H](O)[C@H]1O [Naringin] | 0.892
C[C@H](CCC(=O)O)[C@H]1CC[C@H]2[C@@H]3C[C@H](O)[C@@H]4C[C@H](O)CC[C@]4(C)[C@H]3CC[C@]12C [Hyodeoxycholic acid] | 1.02
COc1cc(C(C)=O)ccc1O [Acetovanillone] | 0.891
COc1ccc(-n2c(SCCCN3C(=O)c4cccc5cccc(c45)C3=O)nnc2-c2ccncc2)cc1 | 0.877
COc1ccc([C@@H]2OC[C@H]3[C@@H]2CO[C@@H]3c2ccc(O[C@@H]3O[C@H](CO)[C@@H](O)[C@H](O)[C@H]3O)c(OC)c2)cc1OC [Forsythin] | 1.06
O=C(Nc1cccnc1)N1CCC(Cc2cccc(Oc3ccc(C(F)(F)F)cn3)c2)CC1 | 1.01
